From PubChem BioAssay come the findings set out here.

Test [1] in a line: antimalarial activity against Dd2 strain (AID 2302;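 active = growth inhibition above 50% at the single 2 µM test dose, taken to imply half-maximal potency below 2 µM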;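 note: 0% = DMSO untreated growth and 100% = chloroquine plus artemisinin killed control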). Conditions: P. falciparum Dd2 in RBCs, LDH growth readout, 72 h; at 2 µM; hits give high values.
The nature of test [2]: human hepatoma cell viability loss – ATP luminescence, cytotoxicity control for P. falciparum antimalarial project, primary screen (AID 2303;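 active = inhibition above 50%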;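 note: 0% = DMSO wells and 100% = digitonin-killed cells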). To be noted: HepG2 viability, 24-48 h, at 10 µM, hits give high values.
Test [3] has as its target L-lactate dehydrogenase (Plasmodium falciparum (isolate CDC / Honduras)) (UniProt Q27743). Nature of the test: PfLDH activity inhibition – cell lysate, 3D7 strain, counter-screen for P. falciparum growth inhibition project (AID 2304).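 Note: 0% = vehicle and 100% = reference inhibitor.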 Conditions: P. falciparum 3D7 crude extract, LDH APAD/NBT absorbance; at 2 µM; hits give high values.
Test [4] is described as follows: inhibition of 3D7 malaria parasite growth – strain 3D7 (AID 2306).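 Note: 0% = DMSO wells and 100% = chloroquine plus artemisinin control wells.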 Conditions: P. falciparum 3D7 erythrocytic growth, LDH absorbance, 72 h; at 2 µM; hits give high values.
For test [5], the target named is Calcium-dependent protein kinase 1 (Plasmodium falciparum (isolate 3D7)) (UniProt P62344). Nature of the test: PfCDPK1 kinase inhibitors, biochemical, TCAMS library (AID 1159585; cut-off not given, nearly all actives have IC50 up to about 0.98 µM;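 note: inhibitors leave more ATP so luminescence rises with inhibition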). To be noted: recombinant PfCDPK1, Kinase-Glo ATP depletion luminescence.
In test [6] the target is Plasmodium falciparum protein kinase 6 (PK6, PF3D7_1337100) (UniProt Q8IDW1). In words: PfPK6 kinase inhibitors, biochemical, TCAMS library (AID 1159586). Conditions: recombinant PfPK6, Kinase-Glo ATP depletion luminescence.
The target of test [7] is Protein kinase 7 (PK7), Plasmodium falciparum 3D7 (PF3D7_0213400) (UniProt Q7YTF7). Nature of the test: inhibition of Plasmodium PK7 catalytic activity – biochemical, TCAMS antimalarial set, Kinase-Glo luminescence (AID 1159587). To be noted: recombinant PfPK7, Kinase-Glo ATP depletion luminescence. On the technique in general: Kinase-Glo reads ATP consumption through a luciferase reaction.

In test [8] the target is Calcium-dependent protein kinase 4 (Plasmodium falciparum (isolate 3D7)) (UniProt Q8IBS5). In words: PfCDPK4 kinase inhibitors, biochemical, TCAMS library (AID 1159588; cut-off not given, nearly all actives have IC50 up to about 0.91 µM). To be noted: recombinant PfCDPK4, Kinase-Glo ATP depletion luminescence.

Values without a mark were called inactive. For some of these results: Results with a measured potency or affinity are listed apart. Activity calls are given as the source filed them. Unless noted, the rule behind the calls is not given here.

Chain of L-lactate dehydrogenase (Plasmodium falciparum (isolate CDC / Honduras)) (Q27743 whole entry, looked up): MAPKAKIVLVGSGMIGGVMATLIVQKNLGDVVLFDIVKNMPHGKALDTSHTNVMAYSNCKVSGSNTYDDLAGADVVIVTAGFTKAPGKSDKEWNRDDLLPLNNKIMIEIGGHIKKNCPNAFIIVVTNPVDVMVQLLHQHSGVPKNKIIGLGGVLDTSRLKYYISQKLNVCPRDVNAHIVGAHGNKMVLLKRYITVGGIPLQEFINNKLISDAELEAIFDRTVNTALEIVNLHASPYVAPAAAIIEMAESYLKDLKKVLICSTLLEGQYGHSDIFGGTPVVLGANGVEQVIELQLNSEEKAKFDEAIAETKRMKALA
Chain of Plasmodium falciparum protein kinase 6 (PK6, PF3D7_1337100) (Q8IDW1 1-305): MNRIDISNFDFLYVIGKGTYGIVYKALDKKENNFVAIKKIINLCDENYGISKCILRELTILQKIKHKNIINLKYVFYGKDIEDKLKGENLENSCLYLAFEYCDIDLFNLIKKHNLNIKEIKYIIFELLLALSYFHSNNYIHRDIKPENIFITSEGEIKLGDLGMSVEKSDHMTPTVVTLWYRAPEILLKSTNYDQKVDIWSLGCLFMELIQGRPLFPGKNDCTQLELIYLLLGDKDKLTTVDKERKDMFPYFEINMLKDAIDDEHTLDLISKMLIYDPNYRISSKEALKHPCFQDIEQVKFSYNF
Chain of Protein kinase 7 (PK7), Plasmodium falciparum 3D7 (PF3D7_0213400) (Q7YTF7 1-343): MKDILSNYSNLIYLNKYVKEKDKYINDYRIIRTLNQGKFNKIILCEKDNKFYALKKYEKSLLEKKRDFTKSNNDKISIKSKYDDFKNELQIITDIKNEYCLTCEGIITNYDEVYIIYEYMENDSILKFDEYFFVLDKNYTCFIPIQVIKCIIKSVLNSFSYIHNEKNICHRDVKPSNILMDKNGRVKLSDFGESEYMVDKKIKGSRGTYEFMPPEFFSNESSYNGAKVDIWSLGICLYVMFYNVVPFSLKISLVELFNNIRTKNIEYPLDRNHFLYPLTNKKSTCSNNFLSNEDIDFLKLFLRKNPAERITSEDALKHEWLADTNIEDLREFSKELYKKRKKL
Chain of Calcium-dependent protein kinase 1 (Plasmodium falciparum (isolate 3D7)) (P62344 whole entry, looked up): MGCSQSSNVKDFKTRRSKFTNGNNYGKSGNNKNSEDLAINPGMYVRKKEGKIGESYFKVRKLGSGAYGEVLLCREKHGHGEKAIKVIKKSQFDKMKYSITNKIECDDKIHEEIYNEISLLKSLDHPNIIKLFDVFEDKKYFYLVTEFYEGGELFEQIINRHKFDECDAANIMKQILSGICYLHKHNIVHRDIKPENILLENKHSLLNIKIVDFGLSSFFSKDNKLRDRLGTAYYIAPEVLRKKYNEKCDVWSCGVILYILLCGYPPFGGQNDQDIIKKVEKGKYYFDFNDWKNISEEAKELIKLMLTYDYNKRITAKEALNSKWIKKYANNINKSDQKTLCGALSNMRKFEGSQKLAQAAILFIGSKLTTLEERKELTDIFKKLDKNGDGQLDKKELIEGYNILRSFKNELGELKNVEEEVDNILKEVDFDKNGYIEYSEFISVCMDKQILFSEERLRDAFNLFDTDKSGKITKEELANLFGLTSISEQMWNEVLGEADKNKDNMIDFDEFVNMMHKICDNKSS
Chain of Calcium-dependent protein kinase 4 (Plasmodium falciparum (isolate 3D7)) (Q8IBS5 whole entry, looked up): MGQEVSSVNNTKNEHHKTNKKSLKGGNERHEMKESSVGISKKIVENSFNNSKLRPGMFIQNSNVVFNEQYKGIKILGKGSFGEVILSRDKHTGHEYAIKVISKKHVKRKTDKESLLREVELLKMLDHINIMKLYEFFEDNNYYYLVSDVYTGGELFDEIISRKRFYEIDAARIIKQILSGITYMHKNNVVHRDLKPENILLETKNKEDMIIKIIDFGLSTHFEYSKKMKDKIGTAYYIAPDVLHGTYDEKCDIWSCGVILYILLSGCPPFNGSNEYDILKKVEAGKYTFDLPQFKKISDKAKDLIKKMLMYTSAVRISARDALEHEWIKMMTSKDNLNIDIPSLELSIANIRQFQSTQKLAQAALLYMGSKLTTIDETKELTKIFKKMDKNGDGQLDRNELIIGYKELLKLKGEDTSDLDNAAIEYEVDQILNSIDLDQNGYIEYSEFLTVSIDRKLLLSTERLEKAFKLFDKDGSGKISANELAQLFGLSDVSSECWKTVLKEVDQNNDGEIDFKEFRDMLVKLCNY

What is called inhibition is the relative decrease from the control value, in per cent. As for `O=[N+]([O-])c1cccc(CNCC2CCN(Cc3ccc(C(F)(F)F)cc3)CC2)c1`, the growth inhibition in test [1] is 23%; in test [4] it was 101% (active). Further, the inhibition was 7% in test [2] and 2% in test [3]. Moreover, the outcome in test [5], in test [6], in test [7] and in test [8] was inactive.
`O=C(NCCCCCN1CCC(c2c[nH]c3ccccc23)C1)Nc1ccc(Cl)c(Cl)c1` (stereo not given): the growth inhibition was 19% in test [1] and 95% (active) in test [4]. The inhibition in test [2] is 28%; in test [3] it was 1%. Moreover, the outcome in test [5], in test [6], in test [7] and in test [8] was inactive.
`COc1ccc(-c2cnc3ccc(NCc4ccc(S(N)(=O)=O)cc4)nn23)cc1`: the growth inhibition in test [1] is 99% (active); in test [4], 96% (active). Besides, the figures for the inhibition in test [2] and in test [3] were 19% and -2%, respectively. The result in test [5], in test [6], in test [7] and in test [8] was inactive.
As for `COc1cc(NC(=O)N2CCc3cc(OC)c(OCCN4CCCCC4)cc32)cc(C(F)(F)F)c1`, the growth inhibition in test [1] was 10%; in test [4], 93% (active). Moreover, the figures for the inhibition in test [2] and in test [3] were 9% and -3%, respectively. In addition, the outcome in test [5], in test [6], in test [7] and in test [8] was inactive.
As for `CCCc1cc(N2CCC(N3CCCC3)CC2)nc(Nc2ccc(OC)cc2)n1`, the growth inhibition in test [1] was 14%; in test [4] it was 94% (active). The inhibition in test [2] is 15%; in test [3] it was 6%. Also, the outcome in test [5], in test [6], in test [7] and in test [8] was inactive.
Turning to `Cc1ccc(CN2CCCN(Cc3cccc(NC(=O)c4cc5ccccc5s4)c3)CC2)cc1`, the growth inhibition is 28% in test [1] and 87% (active) in test [4]. The inhibition was 32% in test [2] and -3% in test [3]. The outcome in test [5], in test [6], in test [7] and in test [8] was inactive.
On to `CC(C)c1nc2c(N)nc(N)nc2nc1N`, for which the growth inhibition is -1% in test [1] and 84% (active) in test [4]. Besides, the inhibition in test [2] was 64% (active); in test [3] it was 2%. The result in test [5], in test [6], in test [7] and in test [8] was inactive.
Take `CC(C)N1CCN(c2ccc(OCCCN3CCN(c4cccc(Cl)c4Cl)CC3)c(C(F)(F)F)c2)CC1`: the growth inhibition in test [1] was 37%; in test [4], 94% (active). Also, the inhibition was 79% (active) in test [2] and 0% in test [3]. Also, the outcome in test [5], in test [6], in test [7] and in test [8] was inactive.
As to `O=C(NCCCCN1CCC(c2ccc3c(c2OCCO)CCCC3)CC1)c1ccc2oc(-c3ccc(C(F)(F)F)cc3)cc2c1`, the growth inhibition in test [1] is 56% (active); in test [4] it was 93% (active). Further, the figures for the inhibition in test [2] and in test [3] were 54% (active) and 4%, respectively. Also, the result in test [5], in test [6], in test [7] and in test [8] was inactive.
As to `O=C(CCc1cnc[nH]1)Nc1cccc(-c2ccc(-c3nc4ccc(F)cc4[nH]3)cc2)c1`, the growth inhibition in test [1] is 79% (active); in test [4], 101% (active). Moreover, the inhibition in test [2] is 18%; in test [3], -1%. Moreover, the result in test [5], in test [6], in test [7] and in test [8] was inactive.
Regarding `CN(C)C(=O)CCCn1c(CNCCCNc2cc(=O)c3ccccc3[nH]2)cc2c(Cl)cc(Cl)cc21`, the values for the growth inhibition in test [1] and in test [4] were -4% and 89% (active), respectively. Besides, the inhibition in test [2] is 1%; in test [3], -1%. In addition, the result in test [5], in test [6], in test [7] and in test [8] was inactive.
For the molecule `CCOCCCn1c(=N)c(C(=O)NCc2ccc(F)cc2)cc2c(=O)n3cccc(C)c3nc21`, the values for the growth inhibition in test [1] and in test [4] were 40% and 101% (active), respectively. The inhibition in test [2] was 21%; in test [3], 5%. For the same molecule, the result in test [5], in test [6], in test [7] and in test [8] was inactive.
Turning to `CC(Nc1ccc2c(c1)OCCO2)C(=O)Nc1cc(C(F)(F)F)ccc1N1CCOCC1` (stereo not given), the growth inhibition in test [1] was 70% (active); in test [4], 98% (active). In addition, the inhibition in test [2] is -6%; in test [3] it was 1%. The outcome in test [5], in test [6], in test [7] and in test [8] was inactive.
Take `Cc1cc(-c2ccc(CNCc3ccc(F)cc3)cc2)ccc1S(=O)(=O)NCCN1CCCC1`: the growth inhibition in test [1] is 41%; in test [4] it was 100% (active). Also, the inhibition was 95% (active) in test [2] and -1% in test [3]. Further, the result in test [5], in test [6], in test [7] and in test [8] was inactive.
Take `Cc1cc(F)ccc1[C@H]1CNCCN1C(=O)N(C)C(C)(C)c1cc(C(F)(F)F)cc(C(F)(F)F)c1`: the growth inhibition in test [1] was 100% (active); in test [4], 101% (active). Further, the values for the inhibition in test [2] and in test [3] were 24% and -4%, respectively. In addition, the result in test [5], in test [6], in test [7] and in test [8] was inactive.
Take `O=C(CCc1cccnc1)Nc1ccc(-c2cccc(-c3nc4ccc(F)cc4[nH]3)c2)cc1`: the growth inhibition in test [1] was 9%; in test [4], 86% (active). The inhibition in test [2] was 67% (active); in test [3] it was 2%. In addition, the outcome in test [5], in test [6], in test [7] and in test [8] was inactive.
With `CCCNC(=O)c1cncc(-c2cccc(CNC3Cc4ccccc4C3)c2)c1`, the growth inhibition in test [1] was 2%; in test [4], 100% (active). Moreover, the inhibition in test [2] was -2%; in test [3] it was -3%. For the same molecule, the result in test [5], in test [6], in test [7] and in test [8] was inactive.
On to `CCN(CC)CCCN(C(=O)Nc1ccc(C#N)cc1)c1nc(-c2ccc(F)cc2)cs1`, for which the growth inhibition was 68% (active) in test [1] and 99% (active) in test [4]. Also, the inhibition in test [2] was 36%; in test [3] it was 0%. For the same molecule, the outcome in test [5], in test [6], in test [7] and in test [8] was inactive.
Regarding `Cc1cccc2[nH]c(-c3ccc(-c4cccc(CNC5CCN(C)CC5)c4)s3)nc12`, the growth inhibition in test [1] is 73% (active); in test [4] it was 98% (active). The inhibition in test [2] is 21%; in test [3], 2%. Also, the result in test [5], in test [6], in test [7] and in test [8] was inactive.
`COc1ccc2nccc(NCC3(O)CCN(CCc4ccc5c(c4)OCCO5)CC3)c2n1`: the growth inhibition in test [1] was 87% (active); in test [4] it was 100% (active). Moreover, the inhibition in test [2] was 35%; in test [3] it was 3%. In addition, the result in test [5], in test [6], in test [7] and in test [8] was inactive.
